The panel holds about 83,000 compounds, 20% with a hit somewhere; the sample as a whole holds those more often.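 A percent growth of 40 corresponds to 60% growth inhibition; 0 means no net growth; -100 means all cells died. Active threshold: below 10.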 A number with no mark means an inactive call. The source made the active and inactive calls.

Common to all, as to test: NCI-60 one-dose screen, 48 h (100 = growth as untreated, 0 = no growth, -100 = all killed)
Holding throughout (details): 10 µM unless noted

Assay [1] deals with NCI-H23 lung.
Assay [2] relates to NCI-H226 lung.
For assay [3], the system named is NCI-H322M lung.
The subject of assay [4] is HOP-62 NSCLC.
Assay [5] deals with NCI-H460 lung.
In assay [6] the test system is HOP-92 NSCLC.
In assay [7] the test system is NCI-H522 lung.
Assay [8] deals with A549/ATCC NSCLC.
The test system of assay [9] is 786-0 renal.
In assay [10] the test system is COLO 205 colon.
The subject of assay [11] is DU-145 prostate.
Assay [12] relates to K-562 leukemia.
For assay [13], the system named is MALME-3M melanoma.
For assay [14], the system named is MDA-MB-231 breast.
The test system of assay [15] is RXF 393 renal.
Assay [16] relates to SF-268 CNS.
Assay [17] deals with SF-295 CNS.
Assay [18] concerns SF-539 CNS.
Assay [19] has as its system UACC-257 melanoma.
Assay [20] deals with M14 melanoma.

Consider `C1CN(SSN2CCOCC2)CCO1`, for which the growth was 3.63% [100 µM] (active) in assay [1]; 26.5% [100 µM] in assay [2]; 59.3% [100 µM] in assay [3]; 91.9% [100 µM] in [4]; 10.8% [100 µM] in assay [5]; -0.94% [100 µM] (active) in assay [6]. For the same compound, the growth in assay [7] was -53.1% [100 µM] (active); in assay [8], 35.7% [100 µM]; in assay [9], -93% [100 µM] (active); in assay [10], -70% [100 µM] (active); in [11] it was 3.92% [100 µM] (active); in assay [12], 15.2% [100 µM]. The growth in [13] is -53.1% [100 µM] (active); in [14], -79.4% [100 µM] (active); in assay [15], -62.6% [100 µM] (active); in [16], -78.9% [100 µM] (active); in [17], 5.96% [100 µM] (active); in assay [18], -37.6% [100 µM] (active). For the same compound, the growth in assay [19] is 49.6% [100 µM]; in [20], -7.16% [100 µM] (active).

In the case of `Cc1ccc(-c2nc(N3CCCNCC3)c3oc(-c4ccccc4)nc3n2)cc1`, the growth in assay [1] is 9.93% (active); in assay [2], 93.1%; in assay [3] it was -70.4% (active); in [4], -55.3% (active); in [5], -67.9% (active); in assay [6] it was -27.1% (active). In addition, the growth is -74.6% (active) in assay [7]; -87.8% (active) in assay [8]; -89.8% (active) in [9]; -80.9% (active) in assay [10]; -15.2% (active) in [11]; -63.6% (active) in assay [12]. The growth in [13] is -92.4% (active); in assay [14] it was -91.7% (active); in [15], -74.3% (active); in assay [16], -42.9% (active); in assay [17], -89.6% (active); in assay [18], -91.4% (active). Besides, the growth is -82.2% (active) in assay [19] and -94.7% (active) in assay [20].

Take `N#Cc1nc(-c2ccc(F)cc2)oc1S(=O)(=O)N1CCCCC1`: the growth in assay [1] was 65.7%; in [2] it was 79%; in assay [3], 94.3%; in [4], 102%; in assay [5] it was 101%; in assay [6] it was 78.9%. The growth is -14.8% (active) in [7]; 103% in [8]; 86.4% in assay [9]; -13.2% (active) in [10]; 99% in assay [11]; 7.64% (active) in assay [12]. Besides, the growth in assay [13] was 42.8%; in assay [14], 78.1%; in assay [15], 55.4%; in assay [16] it was 106%; in [17], 104%; in [18], 72.6%. Further, the growth is 91.2% in [19] and 68.7% in assay [20].

For `COC(=O)/C=C1/SC(=Nc2ccc(C(F)(F)F)cc2)N(CCc2c[nH]c3ccc(O)cc23)C1=O`, the growth in assay [1] was 18.6%; in assay [2], 1.54% (active); in assay [3], 6.96% (active); in [4] it was -26.6% (active); in [5] it was -60% (active); in assay [6], -54% (active). Further, the growth in assay [7] is -40.6% (active); in [8], 18.1%; in assay [9] it was -59.5% (active); in assay [10] it was -58.9% (active); in assay [11], 12.7%; in assay [12] it was 19.9%. Further, the growth in assay [13] was -13.8% (active); in [14], -13.9% (active); in [15], -50.9% (active); in [16] it was -5.68% (active); in [17], 14.2%; in assay [18] it was -37.3% (active). Further, the growth was 9.58% (active) in assay [19] and 0.0712% (active) in assay [20].

For `CCN(CC)CCn1c2ccc(O)cc2c2sc3cc(O)ccc3c(=O)c21`, the growth was 25.8% in [1]; 68.2% in assay [2]; 30% in assay [3]; 38.4% in assay [4]; 8.46% (active) in [5]; 60.5% in assay [6]. The growth in [7] was 35.1%; in assay [8] it was 21.6%; in assay [9] it was 27%; in assay [10] it was 30.3%; in assay [11], 43.6%; in [12] it was 14.8%. Moreover, the growth in assay [13] was 15.6%; in assay [14], 43.5%; in assay [15], 26.6%; in assay [16], 42%; in assay [17], 17.6%; in [18], 18.1%. For the same compound, the growth is 55.4% in [19] and 19.6% in assay [20].

Regarding `C#Cc1c2c(c(OC)c3c1OCO3)[C@H]([C@H]1OC(=O)c3c1ccc(OC)c3OC)N(C)CC2`, the growth in [1] is 86%; in [2], 98%; in [3], 94%; in assay [4], 71.8%; in assay [5], 96%; in assay [6] it was 91.2%. Besides, the growth is 60.3% in [7]; 65.5% in [8]; 95.4% in [9]; 79.7% in assay [10]; 95.1% in [11]; 31.2% in [12]. The growth was 69.9% in [13]; 87.5% in assay [14]; 92.3% in [15]; 90.4% in assay [16]; 77.7% in assay [17]; 96.3% in [18]. Moreover, the growth in [19] is 82.8%; in [20], 71.4%.

As for `COc1cc2c(cc1OC)C(C)N(S(N)(=O)=O)CC2` (stereo not given), the growth in assay [1] was 87.1%; in assay [2] it was 78.8%; in assay [3], 105%; in assay [4], 80.2%; in assay [5], 111%; in assay [6], 98.6%. The growth was 98.4% in [7]; 101% in assay [8]; 89.3% in assay [9]; 111% in [10]; 105% in [11]; 103% in [12]. In addition, the growth in [13] is 105%; in assay [14], 101%; in assay [15] it was 113%; in assay [16], 96.2%; in assay [17], 104%; in assay [18], 97.7%. Also, the growth in [19] was 100%; in assay [20], 91.8%.

For the compound `O=C(/C=C/c1cn(-c2ccccc2)nc1-c1ccc(Cl)cc1)c1ccc(F)cc1`, the growth was 69.9% in [1]; 85.8% in [2]; 77.2% in assay [3]; 102% in [4]; 74% in assay [5]; 99.2% in [6]. The growth in [7] was 87.1%; in assay [8], 79.7%; in [9], 62.8%; in assay [10] it was 93.4%; in assay [11], 88.7%; in assay [12], 57.7%. Further, the growth is 87.5% in assay [13]; 65.6% in [14]; 100% in assay [15]; 83.4% in assay [16]; 172% in assay [17]; 96.6% in assay [18]. For the same compound, the growth is 104% in assay [19] and 79.3% in assay [20].

(Values after PubChem BioAssay (NCI).)
